This passage reports Potency and outcome results from PubChem BioAssay (Tox21).

The target in test [1] is Aryl hydrocarbon receptor (Homo sapiens) (UniProt P35869). Put plainly: qHTS assay to identify small molecule that activate the aryl hydrocarbon receptor (AhR) signaling pathway (AID 743085).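 Further: HG2L7.5c1 human HepG2 liver cells with stably integrated DRE-driven firefly reporter; series mostly up to about 70 µM; nearly all actives have a fitted effect of over 15% in size.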 Summed up: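 HepG2 cells (HG2L7.5c1) stably carrying a firefly luciferase reporter driven by 20 dioxin responsive elements were exposed to compound for 24 h at 37C after a 5 h settling period; luminescence rise (ONE-Glo) indicated activation.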
Sequence of Aryl hydrocarbon receptor (Homo sapiens) (P35869 whole entry, looked up): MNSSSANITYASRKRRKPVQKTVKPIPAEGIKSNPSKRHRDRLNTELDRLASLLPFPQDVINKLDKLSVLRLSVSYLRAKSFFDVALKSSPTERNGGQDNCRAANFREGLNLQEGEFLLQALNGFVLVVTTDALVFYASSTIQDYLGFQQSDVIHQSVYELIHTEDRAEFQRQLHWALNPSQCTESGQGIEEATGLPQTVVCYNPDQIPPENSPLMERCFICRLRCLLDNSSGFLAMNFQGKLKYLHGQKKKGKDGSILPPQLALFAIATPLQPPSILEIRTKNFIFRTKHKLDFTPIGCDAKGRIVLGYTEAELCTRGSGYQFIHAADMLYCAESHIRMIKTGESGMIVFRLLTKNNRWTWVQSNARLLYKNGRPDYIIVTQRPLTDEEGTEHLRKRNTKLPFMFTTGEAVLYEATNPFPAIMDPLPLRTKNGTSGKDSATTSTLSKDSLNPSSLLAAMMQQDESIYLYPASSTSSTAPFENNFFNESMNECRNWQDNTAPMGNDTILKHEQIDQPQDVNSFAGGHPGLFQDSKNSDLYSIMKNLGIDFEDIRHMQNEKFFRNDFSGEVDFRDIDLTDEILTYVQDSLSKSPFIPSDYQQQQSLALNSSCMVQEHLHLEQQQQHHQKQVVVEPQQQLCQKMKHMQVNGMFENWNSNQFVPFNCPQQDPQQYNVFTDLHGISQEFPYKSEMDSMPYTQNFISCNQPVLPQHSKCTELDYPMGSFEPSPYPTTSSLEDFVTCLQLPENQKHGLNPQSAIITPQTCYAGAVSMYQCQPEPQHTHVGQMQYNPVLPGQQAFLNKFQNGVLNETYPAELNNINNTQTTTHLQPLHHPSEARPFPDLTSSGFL
On the technique in general: Quantitative high-throughput screening tests each substance at several concentrations.

Test [2] is described as follows: qHTS assay to identify small molecule that activate the aryl hydrocarbon receptor (AhR) signaling pathway - cell viability counter screen (AID 743086). Further: series mostly up to about 70 µM; nearly all actives have a fitted effect of over 45% in size. A digest of the protocol: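 Cytotoxicity counter screen: CellTiter-Fluor signal (30 min, 37 C) in 4000 HepG2 cells/well carrying the DRE-luciferase reporter, following 24 h compound exposure at 37 C.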
Test [3] has as its target Peroxisome proliferator-activated receptor gamma (Homo sapiens) (UniProt P37231). Briefly: qHTS assay to identify small molecule antagonists of the peroxisome proliferator-activated receptor gamma (PPARg) signaling pathway (AID 743191; calls by dose curve; further: series mostly up to about 63 µM; nearly all actives have a fitted effect of over 30% in size). Summed up: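 Beta-lactamase reporter under UAS control in HEK293H PPARg-bla cells; compound treatment 17 h at 37C. Read-out: fluorescence intensity after 1 h room-temperature incubation with LiveBLAzer B/G FRET substrate.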

The nature of test [4]: qHTS assay to identify small molecule antagonists of the peroxisome proliferator-activated receptor gamma (PPARg) signaling pathway - cell viability counter screen (AID 743194). Further: nearly all actives have a fitted effect of over 55% in size. As to conditions: Potency: co-treated with 50 nM rosiglitazone. A digest of the protocol:
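Viability was measured as CellTiter-Glo luminescence in GeneBLAzer PPARg UAS-bla HEK293H cells. These cells had been exposed 17 h at 37 C to compounds together with rosiglitazone at 50 nM final, with the beta-lactamase readout taken in the same wells.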

Test [5] in a line: qHTS assay for small molecule agonists of the antioxidant response element (ARE) signaling pathway (AID 743202; active means well fitted activation curve with a large enough effect in the signal ratio in the repeat runs, not every such curve was filed as active; the % refers to the signal ratio; further: potency means the concentration at half of the fitted maximal effect). Summed up:
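After 16 hours of compound treatment at 37 C, HepG2 cells with a stably integrated ARE-driven beta-lactamase reporter were loaded 2 hours at room temperature with LiveBLAzer B/G FRET substrate and fluorescence intensity measured.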

Test [6] can be described thus: qHTS assay for small molecule agonists of the antioxidant response element (ARE) signaling pathway - cell viability counter screen (AID 743203; calls by dose curve; further: nearly all actives have a fitted effect of over 55% in size). Summed up: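 Viability counter screen: stably transfected ARE-bla HepG2 line, 16 hrs compound exposure at 37C/5% CO2, ATP-based CellTiter-Glo luminescence measured in the reporter wells.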
Test [7] in a line: qHTS assay for small molecule activators of the heat shock response signaling pathway - cell viability counter screen (AID 743209). Further: nearly all actives have a fitted effect of over 50% in size. A digest of the protocol: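 Viability of HSE-bla HeLa cells is measured with CellTiter-Glo in the wells already used for the reporter read. Compound exposure lasts 5 h at 37 C, and luminescence is read after 30 min at room temperature.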
Test [8] in a line: qHTS assay for small molecule activators of the heat shock response signaling pathway (AID 743210; active means well fitted activation curve with a large enough effect in the signal ratio in the repeat runs, with a control signal flat, not every such curve was filed as active; the % refers to the signal ratio; further: series mostly up to about 63 µM). A digest of the protocol: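 Compound exposure lasted 5 h at 37 C in HeLa cells carrying a heat-shock-element-driven beta-lactamase reporter. Read-out: fluorescence intensity after 2.5 h room-temperature loading with LiveBLAzer B/G FRET substrate.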
Test [9] is described as follows: qHTS assay to identify small molecule agonists of the peroxisome proliferator-activated receptor delta (PPARd) signaling pathway - cell viability counter screen (AID 743211). Further: nearly all actives have a fitted effect of over 55% in size. Summed up:
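PPARd-bla HEK293H cells (UAS-beta-lactamase reporter) were treated with compounds for 17 h at 37 C. Viability was then read in the same wells by CellTiter-Glo luminescence after 30 min at room temperature.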

The target in test [10] is Peroxisome proliferator-activated receptor delta (Homo sapiens) (UniProt Q03181). Briefly: qHTS assay to identify small molecule agonists of the peroxisome proliferator-activated receptor delta (PPARd) signaling pathway (AID 743212; calls by dose curve). Summed up:
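Beta-lactamase reporter readout: a ratiometric FRET signal from the LiveBLAzer substrate after 2 h at room temperature. Compound exposure at 37 °C in PPARδ-bla HEK293H cells driven by an upstream activator sequence.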

Test [11] can be described thus: qHTS assay to identify small molecule antagonists of the peroxisome proliferator-activated receptor delta (PPARd) signaling pathway - cell viability counter screen (AID 743213). Further: nearly all actives have a fitted effect of over 50% in size. Summed up: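 Viability counter-screen, qHTS format: PPARd-bla HEK293H, L165041 300 nM final, 17 h compound exposure at 37 C, CellTiter-Glo luminescence after 30 min RT.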
Test [12] concerns the target Peroxisome proliferator-activated receptor delta (Homo sapiens) (UniProt Q03181). Put plainly: qHTS assay to identify small molecule antagonists of the peroxisome proliferator-activated receptor delta (PPARd) signaling pathway (AID 743215; active means well fitted inhibition curve with a large enough effect in the signal ratio in the repeat runs, not every such curve was filed as active; the % refers to the signal ratio;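 further: cells stimulated with agonist L165041 at 300 nM final during compound exposure; series mostly up to about 62 µM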). A digest of the protocol:
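Plated HEK293H PPARd-bla cells rested 5 h at 37 C and 5% CO2. Compound, then agonist L165041 at 300 nM final, was added; 17 h at 37 C followed. Substrate loading, 2 h room temperature, fluorescence measured.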

The target in test [13] is Bile acid receptor (Homo sapiens) (UniProt Q96RI1). Briefly: qHTS assay to identify small molecule antagonists of the farnesoid-X-receptor (FXR) signaling pathway (AID 743217; active means well fitted inhibition curve with a large enough effect in the signal ratio in the repeat runs, not every such curve was filed as active; the % refers to the signal ratio). Summed up:
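Screen of the Tox21 10K library in quantitative HTS format using FXR-UAS-bla HEK 293T reporter cells. Agonist chenodeoxycholic acid, 50 uM final, added with compounds; 16 h incubation at 37 °C; beta-lactamase FRET fluorescence measured.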

Test [14] in a line: qHTS assay to identify small molecule agonists of the farnesoid-X-receptor (FXR) signaling pathway - cell viability counter screen (AID 743218). Further: nearly all actives have a fitted effect of over 45% in size. Summed up:
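Viability of FXR-bla HEK 293T cells is measured by ATP-based CellTiter-Glo luminescence following 16 h compound treatment at 37 C and a prior 2 h room-temperature beta-lactamase substrate step.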

Test [15] has as its target Bile acid receptor (Homo sapiens) (UniProt Q96RI1). Put plainly: qHTS assay to identify small molecule agonists of the farnesoid-X-receptor (FXR) signaling pathway (AID 743220; active means well fitted activation curve with a large enough effect in the signal ratio in the repeat runs, not every such curve was filed as active; the % refers to the signal ratio). A digest of the protocol: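 FXR-UAS-bla HEK 293T cells carrying a UAS-driven beta-lactamase reporter were plated for 5 h at 37C/5% CO2, then exposed to DMSO-dissolved Tox21 10K compounds for 16 h at 37C. A LiveBLAzer B/G FRET substrate was loaded for 2 h at room temperature before fluorescence reading.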

Test [16] can be described thus: qHTS assay to identify small molecule antagonists of the farnesoid-X-receptor (FXR) signaling pathway - cell viability counter screen (AID 743221; active means well fitted cell-killing curve with a large enough effect in the repeat runs, not every such curve was filed as active; further: nearly all actives have a fitted effect of over 50% in size). A digest of the protocol: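 FXR-UAS-bla HEK 293T cells were treated with test compounds plus chenodeoxycholic acid (50 uM final) for 16 h at 37 C. Cell viability in the same wells was then read as CellTiter-Glo luminescence after 30 min at room temperature.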

Test [17] deals with Vitamin D3 receptor (Homo sapiens) (UniProt P11473). Briefly: qHTS assay to identify small molecule agonists of the vitamin D receptor (VDR) signaling pathway (AID 743222; calls by dose curve). A digest of the protocol: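 Fluorescence from cleaved LiveBLAzer B/G FRET substrate served as readout. VDR-bla cells had been treated 16 h at 37C with test compounds in DMSO, following a 4 h settling period, and substrate was loaded for 2 h at RT.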
Sequence of Vitamin D3 receptor (Homo sapiens) (P11473 whole entry, looked up): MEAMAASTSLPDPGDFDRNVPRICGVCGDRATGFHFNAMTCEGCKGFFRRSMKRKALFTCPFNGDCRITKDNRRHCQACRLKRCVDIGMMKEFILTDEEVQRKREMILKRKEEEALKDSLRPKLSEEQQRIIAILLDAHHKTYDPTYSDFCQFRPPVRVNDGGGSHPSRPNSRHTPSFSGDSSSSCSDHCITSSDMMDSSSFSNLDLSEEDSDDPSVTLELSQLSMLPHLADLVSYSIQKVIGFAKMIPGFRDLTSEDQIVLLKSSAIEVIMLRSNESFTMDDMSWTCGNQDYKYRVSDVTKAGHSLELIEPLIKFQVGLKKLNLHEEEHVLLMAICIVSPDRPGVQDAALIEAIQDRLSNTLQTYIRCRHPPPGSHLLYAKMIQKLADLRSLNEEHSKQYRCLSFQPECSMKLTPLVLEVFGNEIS

For test [18] the target is unchanged. Put plainly: qHTS assay to identify small molecule antagonists of the vitamin D receptor (VDR) signaling pathway (AID 743223; active means well fitted inhibition curve with a large enough effect in the signal ratio in the repeat runs, not every such curve was filed as active; the % refers to the signal ratio). A digest of the protocol: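 VDR-bla cells were plated, incubated 4 h at 37C, then given compound and 1alpha,25-dihydroxyvitamin D3 (3 nM final). After 16 h at 37C, LiveBLAzer B/G FRET substrate was added for 2 h at room temperature and fluorescence read.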

The nature of test [19]: qHTS assay to identify small molecule agonists of the vitamin D receptor (VDR) signaling pathway - cell viability counter screen (AID 743224). Further: series mostly up to about 63 µM; nearly all actives have a fitted effect of over 50% in size. A digest of the protocol:
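Compounds were pin-transferred onto VDR-bla cells plated 4 h earlier; following 16 h incubation at 37C, cell viability was quantified by CellTiter-Glo luminescence after 30 min at room temperature.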

Test [20] concerns the target Peroxisome proliferator-activated receptor gamma (Homo sapiens) (UniProt P37231). Briefly: qHTS assay to identify small molecule agonists of the peroxisome proliferator-activated receptor gamma (PPARg) signaling pathway (AID 743094; active means well fitted activation curve with a large enough effect in the signal ratio in the repeat runs, not every such curve was filed as active; the % refers to the signal ratio). Summed up:
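Reporter activation was scored by fluorescence of cleaved LiveBLAzer B/G substrate (1 h, room temperature) in PPARg-bla HEK293H cells previously treated 17 h at 37C with DMSO-dissolved compounds.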

Inconclusive results are not listed. Calls of active or inactive are those of the source. Unless noted, the call rests on the fitted dose curve; in most records, active means well fitted curve in the direction sought with a large enough effect in the repeat runs; inconclusive means weak or mixed curves; inactive means no such curve, though single readings can be large; an effect the other way counts as inactive or inconclusive.

Sequence of Peroxisome proliferator-activated receptor delta (Homo sapiens) (Q03181 whole entry, looked up): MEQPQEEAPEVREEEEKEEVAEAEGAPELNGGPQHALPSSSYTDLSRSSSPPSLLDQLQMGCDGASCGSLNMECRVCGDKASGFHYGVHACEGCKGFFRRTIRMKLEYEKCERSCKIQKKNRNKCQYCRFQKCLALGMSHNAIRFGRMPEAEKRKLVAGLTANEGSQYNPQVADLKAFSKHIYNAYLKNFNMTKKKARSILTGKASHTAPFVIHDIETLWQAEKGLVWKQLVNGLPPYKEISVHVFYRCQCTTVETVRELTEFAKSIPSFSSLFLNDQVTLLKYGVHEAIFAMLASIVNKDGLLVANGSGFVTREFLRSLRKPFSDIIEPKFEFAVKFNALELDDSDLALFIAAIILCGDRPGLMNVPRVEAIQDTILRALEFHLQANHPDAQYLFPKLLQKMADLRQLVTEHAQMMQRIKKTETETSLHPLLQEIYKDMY
Sequence of Bile acid receptor (Homo sapiens) (Q96RI1 whole entry, looked up): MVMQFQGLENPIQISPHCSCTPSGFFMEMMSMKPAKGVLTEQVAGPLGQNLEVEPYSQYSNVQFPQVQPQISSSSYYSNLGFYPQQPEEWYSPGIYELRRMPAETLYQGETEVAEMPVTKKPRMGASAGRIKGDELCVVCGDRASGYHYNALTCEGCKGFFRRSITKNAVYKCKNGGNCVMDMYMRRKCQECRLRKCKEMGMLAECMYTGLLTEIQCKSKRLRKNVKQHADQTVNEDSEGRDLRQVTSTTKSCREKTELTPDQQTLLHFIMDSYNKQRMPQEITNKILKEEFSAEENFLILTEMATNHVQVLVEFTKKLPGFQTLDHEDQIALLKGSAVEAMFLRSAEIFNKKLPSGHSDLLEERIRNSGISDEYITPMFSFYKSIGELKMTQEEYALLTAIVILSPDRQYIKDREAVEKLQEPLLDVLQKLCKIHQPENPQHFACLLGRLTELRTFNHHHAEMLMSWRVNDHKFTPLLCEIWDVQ
Sequence of Peroxisome proliferator-activated receptor gamma (Homo sapiens) (P37231 whole entry, looked up): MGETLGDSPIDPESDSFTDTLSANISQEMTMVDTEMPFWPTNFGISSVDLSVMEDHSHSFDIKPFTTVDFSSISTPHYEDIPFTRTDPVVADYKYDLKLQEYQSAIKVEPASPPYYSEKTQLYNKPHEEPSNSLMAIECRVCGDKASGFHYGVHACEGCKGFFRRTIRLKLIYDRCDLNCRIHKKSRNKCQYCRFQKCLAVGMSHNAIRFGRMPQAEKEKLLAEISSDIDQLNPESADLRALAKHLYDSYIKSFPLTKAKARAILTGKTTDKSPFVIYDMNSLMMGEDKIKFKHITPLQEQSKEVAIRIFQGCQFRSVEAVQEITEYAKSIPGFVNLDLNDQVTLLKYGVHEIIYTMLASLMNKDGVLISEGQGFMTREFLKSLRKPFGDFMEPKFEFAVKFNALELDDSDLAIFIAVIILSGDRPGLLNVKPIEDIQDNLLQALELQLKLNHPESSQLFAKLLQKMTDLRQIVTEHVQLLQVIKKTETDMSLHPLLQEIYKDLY

Regarding `CSc1ccc(C(=O)C(C)(C)N2CCOCC2)cc1`, the Potency entry in [1], in test [3], in test [4], in test [5], in [6] and in [7] was “inactive” in each case. In addition, the Potency entry in test [9], in test [13], in test [14] and in [19] was “inactive” in each case. Besides, the result in test [2], in [8], in [10], in test [11], in test [12] and in test [15] was inactive. In addition, the result in test [16], in [17] and in test [18] was inactive.

Consider `CC(=O)CC(c1ccc(Cl)cc1)c1c(O)c2ccccc2oc1=O` (configuration not stated), for which the Potency result in test [1], in test [3], in [4], in [6], in test [7] and in test [9] was “inactive” each time. For the same compound, the Potency entry in test [14] and in test [19] was “inactive” each time. In addition, the call in test [2], in test [8], in test [10], in [11], in [16] and in test [17] was inactive.

For the compound `OCCBr`, the Potency entry in test [1], in test [3], in [4], in test [6], in [7] and in [9] was “inactive” each time. In addition, the Potency result in test [13], in test [14] and in test [19] was “inactive” each time. Moreover, the outcome in [2], in [8], in test [11], in test [15], in test [16] and in test [17] was inactive. Also, the result in [18] was inactive. The Potency in test [5] was 27.4 µM (active).

In the case of `C[C@]1(O)CC[C@H]2[C@@H]3CCC4=CC(=O)CC[C@]4(C)[C@@]3(F)[C@@H](O)C[C@@]21C`, the Potency result in test [1], in [3], in test [6], in test [7], in [9] and in [13] was “inactive” each time. For the same compound, the Potency entry in [19] was “inactive”. The result in test [2], in test [8], in test [11], in test [15] and in test [16] was inactive.

For the compound `c1cc2c(c(N3CCNCC3)c1)OCCO2`, the Potency result in [1], in test [3], in test [4], in test [5], in test [6] and in [7] was “inactive” throughout. For the same compound, the Potency entry in test [9], in [14] and in test [19] was “inactive” in each case. Moreover, the compound was classed as inactive in test [2], in test [8], in test [10], in [11], in test [12] and in test [16]. For the same compound, the outcome in test [17] and in test [18] was inactive.

As to `O=C1c2ccccc2C(=O)c2ccccc21`, the Potency result in [1], in [3], in test [4], in test [5], in test [6] and in [7] was “inactive” each time. The Potency entry in test [9], in test [14] and in test [19] was “inactive” throughout. Further, the call in [2], in [8], in test [10], in test [11], in test [16] and in test [17] was inactive. For the same compound, the result in [18] was inactive.

In the case of `CCC(C)(C)c1cc(-n2nc3ccccc3n2)c(O)c(C(C)(C)CC)c1`, the Potency result in test [1], in test [4], in test [7], in test [9], in test [14] and in [19] was “inactive” in each case. In addition, the compound was called inactive in [2], in test [20], in test [8], in test [10], in test [11] and in test [16]. The outcome in test [17] and in test [18] was inactive.

For `OC(c1ccccc1)(c1ccccc1)C1CCNCC1`, the Potency result in test [1], in test [3], in [4], in test [6], in [7] and in [9] was “inactive” each time. Also, the Potency entry in test [13], in [14] and in [19] was “inactive” in each case. In addition, the call in [2], in [8], in test [11], in test [15] and in test [16] was inactive.

For `COC(C)(C)C`, the Potency result in [1], in [4], in test [5], in [6], in test [7] and in test [9] was “inactive” each time. In addition, the Potency result in [14] and in [19] was “inactive” throughout. Besides, the outcome in test [2], in test [8], in test [10], in [16], in test [17] and in [18] was inactive.
